Bioassay records (PubChem)
Tau fibril ThT: qHTS for Inhibitors of Tau Fibril Formation, Thioflavin T Binding | Microtubule-associated protein tau (Homo sapiens), P10636 | recombinant tau K18 P301L, heparin-induced fibrillization, ThT fluorescence | Potency, µM (top dose mostly 57.4 µM), hits mostly inhibitors | hit rate 2.1% among 270,000 | AID 1460, 2008; further: nearly all actives have a fitted effect of over 55% in size
Target sequence (P10636 561-689 P618L limits assumed): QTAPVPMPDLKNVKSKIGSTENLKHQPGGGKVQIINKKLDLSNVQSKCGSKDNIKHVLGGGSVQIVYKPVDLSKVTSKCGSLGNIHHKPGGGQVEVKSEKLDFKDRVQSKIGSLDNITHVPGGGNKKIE
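Using a mix of unlabeled (15 uM) and Alexa 594-labeled (0.24 uM) tau K18 P301L, heparin-triggered fibrillization over 6 hr at 37 C was scored by ThT fluorescence.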
HPGD inh: qHTS Assay for Inhibitors of HPGD (15-Hydroxyprostaglandin Dehydrogenase); 15-hydroxyprostaglandin dehydrogenase [NAD(+)] (Homo sapiens), P15428; purified HPGD, NADH fluorescence kinetic, PGE2 substrate; Potency, µM, usual class: inhibitors; hit rate 4.3% among 150,000; AID 894, 2007; active means well fitted inhibition curve with a large enough effect, not every such curve was filed as active; inconclusive means small, poorly fitted or top-dose-only effect, or another doubt; inactive means no such curve, though single readings can be large or run the other way
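20 nM HPGD preincubated 15 min at room temperature with compound in 50 mM Tris-HCl pH 8, 0.01% Tween 20. Started with 1 mM NAD+ and 30 uM prostaglandin E2; NADH fluorescence (360/450 nm) read 5 times over 30-s intervals, last minus first.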
Tau fluor counter: Counterscreen qHTS for Inhibitors of Tau Fibril Formation, Fluorescence Polarization; tau K18 P301L (four-repeat tau fragment) Alexa594 fluorescence, heparin fibrillization; Potency, µM (highest dose often 57.7 µM); hit rate 0.93% among 280,000; further: nearly all actives have a fitted effect of over 55% in size
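Human K18 P301L tau (15 uM unlabeled plus 0.24 uM Alexa 594-labeled, final) in 100 mM sodium acetate pH 7 was mixed with compound and 20 uM heparin and incubated 6 hr at 37 C.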
ALDH1A1 block: qHTS Assay for Inhibitors of Aldehyde Dehydrogenase 1 (ALDH1A1); Aldehyde dehydrogenase 1A1 (Homo sapiens), P00352; Purified ALDH1A1, NADH fluorescence, propionaldehyde substrate; Potency, µM (top dose mostly 75.3 µM), hits mostly inhibitors; hit rate 7.3% among 220,000; AID 1030, 2008; active means well fitted inhibition curve with a large enough effect, not every such curve was filed as active; inconclusive means small, poorly fitted or top-dose-only effect, or another doubt; inactive means no such curve, though single readings can be large or run the other way
Target sequence (P00352 whole entry, looked up): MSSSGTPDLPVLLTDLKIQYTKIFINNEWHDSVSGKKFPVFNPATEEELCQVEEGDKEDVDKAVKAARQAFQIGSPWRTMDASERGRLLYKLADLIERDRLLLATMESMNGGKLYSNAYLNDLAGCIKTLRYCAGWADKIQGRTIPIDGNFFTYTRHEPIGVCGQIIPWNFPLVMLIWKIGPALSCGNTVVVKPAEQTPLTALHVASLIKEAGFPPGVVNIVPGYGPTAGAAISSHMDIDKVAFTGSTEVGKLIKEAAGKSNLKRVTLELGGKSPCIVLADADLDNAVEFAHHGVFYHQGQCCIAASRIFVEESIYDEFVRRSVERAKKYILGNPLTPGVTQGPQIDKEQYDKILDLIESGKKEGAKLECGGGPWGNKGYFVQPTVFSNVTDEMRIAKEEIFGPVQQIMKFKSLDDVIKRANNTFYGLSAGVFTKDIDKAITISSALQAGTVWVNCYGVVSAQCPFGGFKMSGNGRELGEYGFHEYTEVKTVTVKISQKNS
Tau fibril FP: qHTS for Inhibitors of Tau Fibril Formation, Fluorescence Polarization | Microtubule-associated protein tau (Homo sapiens), P10636 | K18 P301L tau heparin fibrillization, Alexa594 FP, 6 h | Potency, µM (doses to about 57.7 µM), hits mostly inhibitors | hit rate 0.39% among 280,000; further: nearly all actives have a fitted effect of over 55% in size
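Compound effects on tau fibrillization are measured by Alexa 594 fluorescence polarization (ex 555, em 632 nm). K18 P301L tau is used at 15 uM with 0.24 uM labeled tracer, and 20 uM heparin induces aggregation over 6 hr at 37 C.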
NPSR antagonist: qHTS Assay for Antagonists of the Neuropeptide S Receptor: cAMP Signal Transduction; hit rate 1% among 220,000; CHO-NPSR cells, cAMP TR-FRET, antagonist mode; Potency, µM (series often up to 38.3 µM), actives largely listed as inhibitors; further: nearly all actives have a fitted effect of over 50% in size
A number is an active result; 0 = inactive; ? = inconclusive; - = not tested or not shown; [ ] = remark or other dose. Hits are enriched below; roughly 9.5% of the tested compounds scored in any of these assays. Unless noted, the call rests on the fitted dose curve; in most records, active means well fitted curve in the direction sought with a large enough effect; inconclusive means small, poorly fitted or top-dose-only effect, or another doubt; inactive means no such curve, though single readings can be large; an effect the other way counts as inactive or inconclusive.

SMILES | Tau fibril ThT | HPGD inh | Tau fluor counter | ALDH1A1 block | Tau fibril FP | NPSR antagonist
O=C(/C=C/c1ccco1)NC1CCCC1 | 0 | - | 0 | 22µM | 0 | 0
Cc1ccc(-c2cn3nc(N4CCCC(C(=O)Nc5ccc(F)cc5)C4)sc3n2)cc1 (stereo unspecified) | ? | - | ? | - | 0 | -
Cc1ccc[n+](CC(=O)Nc2ccc([N+](=O)[O-])cc2Cl)c1 | 0 | 0 | 0 | 16µM | 0 | 0
CN(C)c1ccc(NC(N)=S)cc1 | ? | 0 | 0 | 12µM | 0 | 0
Cc1cc(C(=O)COC(=O)c2ccc([N+](=O)[O-])o2)c(C)n1CC1CCCO1 (stereo unspecified) | 0 | - | 0 | 15.8µM | 0 | 0
CN1/C(=C\C=C(/C#N)C(=O)Nc2ccc(Cl)cc2)C(C)(C)c2ccccc21 | ? | 0 | 0 | 0 | 0 | 0
CCOc1cc(CNc2ccc(N(C)C)cc2)cc(Br)c1OCC(=O)NC(C)(C)C | 7.9µM | 0 | ? | 3.2µM | 16µM | 10µM
O=C(COc1ccccc1C(=O)NCc1ccncc1)Nc1ccc(Br)cc1 | 0 | - | 0 | 0 | ? | 0
O=C(CCN1CCN(C(c2ccccc2)c2ccccc2)CC1)N/N=C/c1ccc(O)cc1 | 0 | 0 | ? | 0 | 0 | 0
Cc1ccccc1OCc1ccc(-c2nc(C#N)c(NCCCN(C)C)o2)o1 | 0 | - | ? | - | ? | -
NC1=C(O)C(=O)[C@H](c2c[nH]c3ccc(OCc4ccccc4)cc23)O1 | - | 0 | - | 0[13.5 µM] | - | -
Cc1nc(N2CCN(Cc3ccc4c(c3)OCO4)CC2)nc2c1C(=O)CC(c1ccco1)C2 (stereo unspecified) | 0 | 0 | 0 | ? | 0 | ?
O=C1NN(c2ccc(F)cc2)C(=O)/C1=C\c1cnn(-c2ccccc2)c1 | 0 | - | 0 | ? | 0 | 0
O=C(Nc1ccc(CN2CCOCC2)cc1)c1ccc(-c2ccc(Cl)cc2Cl)o1 | 0 | - | ? | 10µM | 0 | 0
CC(=O)Nc1ccc(S(=O)(=O)N2CCC(n3c(C(F)(F)F)nc4cccnc43)CC2)cc1 | 0 | - | 0 | - | 0 | -
O=[N+]([O-])c1c(Nc2ccccc2O)ccc2nonc12 | 0 | - | 0 | 0 | 0 | 0
O=C(COc1cccc2ccccc12)N/N=C/c1ccc(Sc2nc3ccccc3s2)o1 | ? | 28µM | 0 | ? | ? | 0
Cc1ccc(OCC(=O)N2CCCCC2)c(Br)c1 | 0 | 16µM | 0 | 0 | 0 | 0
Cc1ccc(CCNC(=O)c2c[nH]c3ccc(S(=O)(=O)Nc4ccc(C)cc4C)cc3c2=O)cc1 | 0 | - | ? | - | 4.47µM | -
O=C(CNC(=O)c1ccccc1)OC(C(=O)c1ccccc1)c1ccccc1 (stereo unspecified) | 0 | 0 | 0 | 0 | 0 | 0
CCOC(=O)c1ccc(NC(=S)NCCc2ccccc2)cc1 | ? | - | ? | ? | 0 | 0
O=C(NCc1ccc2c(c1)CCN2C(=O)c1ccccc1)c1ccco1 | 0 | - | 0 | - | 0 | -
O=C(c1ccc2c(c1)OCCO2)N1CCN(c2ccc([N+](=O)[O-])cc2)CC1 | ? | - | 0 | 14.1µM | 0 | 0
CCS(=O)(=O)c1ncc(Cl)c(C(=O)Nc2c(C(=O)Nc3cccc(C)c3)oc3ccccc23)n1 | 3.98µM | - | ? | - | 0 | -
O=C(NCCCN1CCOCC1)c1cccc(S(=O)(=O)Nc2cc(Cl)ccc2Cl)c1 | 0 | - | 0 | 0 | 0 | 0
SMILES | Tau fibril ThT | HPGD inh | Tau fluor counter | ALDH1A1 block | Tau fibril FP | NPSR antagonist
Cc1ccccc1C(=O)Nc1ccc2c(c1)OCO2 | 0 | 18µM | 0 | 0 | 0 | 0
Cc1cc2nc(-c3cccc(NC(=O)COc4ccc(C(C)C)cc4)c3)oc2cc1C | 0 | - | 0 | - | 0 | -
COCC(=O)Nc1ccccc1-c1ccccc1 | 0 | - | 0 | 0 | 0 | 0
Cc1ccc(NC(=O)CN2C(=O)CCc3cc(S(=O)(=O)N4CCCCC4)ccc32)cc1N(C)C | 0 | - | 0 | - | 0 | -
CC(C)[C@@H](CC(=O)N[C@@H]1CCCC[C@H]1C(=O)N[C@H](CC(=O)N[C@@H](CCC(=O)O)CC(=O)O)Cc1ccccc1)NC(=O)C[C@H](CO)NC(=O)[C@@H]1CNCC[C@H]1N | 0 | 0 | 0 | 0 | 0 | -
CCCCn1c(O)c(N=NC(=O)c2ccco2)c2ccccc21 | 0 | 0 | 0 | 0 | 0 | 0
COc1ccccc1-n1c(SCC(=O)NCc2ccc3c(c2)OCO3)nc2cc([N+](=O)[O-])ccc21 | ? | 0 | 0 | 1.1µM | 0 | 0
CN(C)c1ccc(-c2nc3ccccc3c(=O)[nH]2)cc1 | ? | - | ? | - | 0 | 0
O=C(NCC1CCCO1)NC1CCCCC1 (stereo unspecified) | 0 | 28µM | 0 | 0 | 0 | 0
CCOc1ccccc1/C=N/NC(=O)Cc1csc(Nc2cccc(C(F)(F)F)c2)n1 | 0 | 0 | 20µM[quencher] | ? | 0 | 0
CCCCNC(=S)N=Nc1c(O)n(Cc2ccccc2)c2ccccc12 | 0 | - | ? | 20µM | 0 | 0
CCCCNS(=O)(=O)c1ccc2nc(SCC(=O)Nc3cccc(F)c3)[nH]c2c1 | 0 | 0 | 0 | 0 | 0 | 0
CCOC(=O)c1cnc(NCc2ccccc2OC)c2ccccc12 | 0 | - | ? | - | ? | -
COc1ccc(-c2nsc(SCC(=O)Nc3ccc4c(c3)OCO4)n2)cc1 | 0 | 0 | 0 | 0 | 0 | 0
CN(C)c1cccc(C(=O)n2cc(C(=O)c3cc(F)ccc3O)cn2)c1 | ? | 0 | ? | 4.5µM | 0 | 0
O=C(CN1C(=O)NC2(CCCCCCC2)C1=O)N1CCN(C(=O)c2ccco2)CC1 | 0 | 0 | 0 | 11µM | 0 | 0
CCOc1ccc2nc(NC(=O)CS(=O)(=O)c3ccc(C)cc3)sc2c1 | ? | 0 | 0 | 25µM | 0 | 0
COC(=O)c1ccccc1C(=O)N1CCCC(CCC(=O)NCc2ccc(F)c(F)c2)C1 (stereo unspecified) | ? | - | 0 | ? | 0 | 0
COc1ccc(S(=O)(=O)Nc2cc3c4c(oc3c3ccccc23)CCCC4=O)cc1 | 0 | 0 | ? | 7.9µM | 0 | 0
CCOC(=O)c1nnc(-c2ccccc2)nc1Oc1ccccc1Cl | 14µM | 0 | ? | ? | 0 | ?
CCOC(=O)C1CCCN(c2ncnc3c2nnn3C)C1 (stereo unspecified) | 0 | - | 0 | - | 0 | -
O=C(Cc1ccccc1)NNc1c2ccccc2nc2ccccc12 | ? | - | ? | 0 | 0 | 0
O=C(N/N=C/c1cccc(OCc2ccccc2)c1)c1cccs1 | ? | 0 | 25µM[quencher] | 0 | ? | ?
CCN(CC)c1ccc(NC(=O)COc2ccccc2C#N)cc1S(=O)(=O)Nc1ccccc1OC | 0 | 3.55µM | 0 | 0 | 0 | 0
COC(=O)c1ccc2c(c1)S(=O)(=O)NC(=NCc1ccco1)S2 | 0 | 14µM | 0 | 0 | 0 | 0
Cc1ccnc(N2CCN(C(=O)CSc3nc4ccccc4nc3N3CCC(C)CC3)CC2)c1 | 0 | - | 0 | 0 | 0 | 0
